Assay results published in PubChem BioAssay AID651636 (Sanford-Burnham Center for Chemical Genomics, 2012).
In all, about 360,000 compounds went through this assay and about 3,000 (0.83%) were called active. Only a selection was taken, and actives are over-represented in it overall. A number with no mark means an inactive call. No stated cut-off is given here; in the data, active means inhibition above about 38%; inactive means the rest.

What follows are molecules tested against G-protein coupled receptor 183 (Homo sapiens) (UniProt P32249) (assay: blockers of oxysterol-driven EBI2 arrestin signaling – cell-based, luminescence, 7a,25-OHC stimulation, uHTS, primary screen (AID 651636;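 further: enzyme fragment complementation signal reports receptor beta-arrestin coupling in cells; 0% = agonist plus DMSO wells and 100% = wells without agonist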)). Settings: EBI2 beta-arrestin recruitment, 7a,25-OHC stimulated, at 5 µM, hits give high values.
G-protein coupled receptor 183 (Homo sapiens), sequence (P32249 whole entry, looked up, the tested form may be a part): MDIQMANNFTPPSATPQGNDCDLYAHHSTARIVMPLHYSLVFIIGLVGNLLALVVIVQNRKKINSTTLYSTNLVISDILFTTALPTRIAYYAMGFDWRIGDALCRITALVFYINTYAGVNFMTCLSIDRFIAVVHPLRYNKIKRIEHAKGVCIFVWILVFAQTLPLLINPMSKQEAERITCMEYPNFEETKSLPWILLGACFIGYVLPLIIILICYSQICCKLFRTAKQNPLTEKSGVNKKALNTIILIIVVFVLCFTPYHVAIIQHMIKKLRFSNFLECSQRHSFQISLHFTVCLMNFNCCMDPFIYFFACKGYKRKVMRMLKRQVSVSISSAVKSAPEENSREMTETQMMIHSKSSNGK

SMILES | inhibition
C=CCn1c(C(C)NC(=O)CC)nc2ccccc21 (centres undefined) | -24.2%
O=C(c1ccc(-n2cnnn2)cc1)N1CCN(C(c2ccccc2)c2ccccc2)CC1 | 79% (active)
O=C(NCCc1ccccc1)Oc1ccc(Cl)cc1 | -9.27%
COc1ccc(S(=O)(=O)NCC(=O)NCc2cc(=O)n(C)c(=O)n2C)cc1F | 2.08%
O=c1[nH]c(CN2CCN(S(=O)(=O)c3ccc4c(c3)OCCO4)CC2)nc2sc3c(c12)CCCC3 | 38.3% (active)
O=C1NC(Cc2ccccc2)c2nc3ccc(Br)cc3c(=O)n2-c2cc3ccccc3cc21 (centres undefined) | 37.7%
Cc1cccc(N(CC(=O)Nc2ccc(-c3nc4ccc(C)cc4s3)cc2)S(C)(=O)=O)c1 | 9.99%
Cc1cc(C)c(C#N)c(SCc2ccc3c(c2)OCO3)n1 | -1.67%
CC(C)NC(=O)NNc1c(Cl)cncc1Cl | 1.07%
O=C(NCCc1ccccc1Cl)C1CCC(=O)N(CCCc2ccccc2)C1 (centres undefined) | 8.34%
COc1ccc(NC2CC(=O)N(C)C2=O)cc1 (centres undefined) | -2.09%
COc1ccccc1NC(=O)CSc1nnc(Cc2cccn2C)n1-c1ccc(F)cc1 | 9.51%
O=C(NCCNc1ccc([N+](=O)[O-])cc1)c1cccc2c(Br)cccc12 | 44.2% (active)
COc1ccc(NC(=O)N2CCCC(C(=O)Nc3ccccc3OC)C2)cc1 (centres undefined) | 18.7%
CC1(Cc2ccccc2C#N)C(=O)Nc2ccc(-c3ccc4[nH]ccc4c3)cc21 (centres undefined) | 47.3% (active)
Cc1cc(C)c(C#N)c(SCc2[nH]nc3c2C(c2ccccc2)C(C#N)=C(N)O3)n1 (centres undefined) | 63.3% (active)
Cc1cc(F)ccc1NC(=S)NCCc1ccccc1 | 1.81%
O=C(NCc1ccc(Cl)cc1)c1cc2c(nc3sccn32)s1 | 12.5%
COc1ccc(C)cc1NC(=O)CSc1nnc(CC(=O)Nc2ccccc2F)n1C | 6.35%
O=C(OCc1nnc(-c2ccccc2)o1)c1cc(=O)[nH]c2ccccc12 | -5.82%
O=C(/C=C/c1cn(-c2ccccc2)nc1-c1ccc2c(c1)OCCO2)NCCCN1CCOCC1 | 3.63%
CCc1nccn1S(=O)(=O)c1cccc([N+](=O)[O-])c1 | 2.08%

SMILES | inhibition
O=C(NCCS(=O)(=O)N1CCN(c2ccccc2)CC1)c1cc(=O)c2ccccc2o1 | 5.68%
CCOc1cccc(OCCCOc2cccc3cccnc23)c1 | 4.1%
Cc1[nH]c(=O)c(C(=O)/C=C/c2ccccc2)c2c1CCCC2 | -9.45%
CCC(=O)Nc1ccccc1C(=O)N1CCN(Cc2ccccc2)CC1 | -10.6%
Cc1cccc(-c2nc3c(c(SCC(=O)N4CCOCC4)n2)CCCC3)c1 | 4.2%
Cc1ccc(OCC(O)CN2CCN(CC(O)COc3ccc(C)cc3Cl)CC2)c(Cl)c1 (centres undefined) | 4.54%
O=C(Nc1cccc(S(=O)(=O)NC2=NCCC2)c1)C1CCCCC1 | -4.45%
CC(C)(C)C1CCC(=NNC(=O)c2ccc(Br)o2)CC1 (centres undefined) | -9.46%
N=C1C(=O)OCC1c1ccccc1NC(=O)CN1CCCCC1 (centres undefined) | -2.7%
O=C(COc1ccc2ccccc2c1)N1CCN(C(=O)c2cccs2)CC1 | 79.7% (active)
CC(C)CN1C(=O)CN(S(C)(=O)=O)CC1(C)C(=O)NCc1ccccc1 (centres undefined) | -1.75%
CCn1c(SCC(=O)NNC(=O)c2ccc(OC)cc2)nnc1C(C)C | 12.9%
O=C1C=C(c2cccc(Br)c2)C[C@@H](c2ccc(F)cc2)C1 | 36.7%
CCOC(=O)C(C)Oc1cccc2c(=O)n(CC(=O)N3CCc4ccccc43)ccc12 (centres undefined) | 11.2%
CC[C@]1(C(=O)OC)[C@H]2C(=O)N(Cc3ccccc3)C(=O)[C@H]2[C@H]2CN=C(SCc3ccc(Cl)cc3)N21 | 19.5%
c1ccc(C(c2ccccc2)N2CCN(Cc3nnnn3C3CCCCC3)CC2)cc1 | 60.9% (active)
CCCC1CCC(=NNC(=S)NCCc2ccccc2)CC1 (centres undefined) | 66.9% (active)
CCOC(=O)N1CCN(C(=O)CSc2nc(C)nc3c2c(=O)n(C)c(=O)n3C)CC1 | -7.04%
CC(C)[C@H](NC(=O)c1ccc(F)cc1)C(=O)OCC(=O)NC(=O)c1cccn1C | -1.33%
CCNC(=O)NC(=O)C(C)OC(=O)c1cc(S(=O)(=O)N2CCCCCC2)ccc1OC (centres undefined) | -0.223%
c1ccc(CCn2nnnc2CN2CCN(C3CCCC3)CC2)cc1 | -2.13%
CC(C)CCN1CCN(C/C=C/c2ccco2)CC1CCO (centres undefined) | 2.4%
